Experimental data from PubChem BioAssay AID1159580 (chemical genetic matrix, 2015).
“And” between values parts separate entries of the source, which are not always exact repeats. Equal values may be shown once. The whole screen tested about 5,500 compounds, of which about 2,000 (36%) were called active. Not shown: some 18% with an inconclusive outcome. Cut-off read from the data, not from the text of the source: active = normalized growth mostly below about 0.91 (no sharp cut-off); inconclusive = no clear call, values can overlap the other calls; inactive = mostly above about 0.92. The list shows a part of the results.

Experiment: chemical genetic growth profiling, strain panel (AID 1159580);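 note: tested at 20 µM; growth read once vehicle control cultures reached saturation at 30 °C; 1 = growth at the plate median or of vehicle wells; lower values mean less growth of the strain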
Conditions: S. cerevisiae deletion strains, growth OD

Measured: normalized growth

Cc1cc(CC(=O)O)n(C)c1C(=O)c1ccc(Cl)cc1
inactive: locus YAL013W, strain DEP1, active compounds read low 1 | locus YAL021C, strain ccr4, active compounds read low 1 | locus YAL026C, strain drs2, active compounds read low 1.04 | locus YAL030W, strain snc1, active compounds read low 1.01 | locus YBL061C, strain skt5, active compounds read low 1.04 | locus YBR009C, strain hhf1, active compounds read low 0.999 | locus YBR021W, strain FUR4, active compounds read low 0.979 | locus YBR023C, strain chs3, active compounds read low 1.03 | locus YBR171W, strain sec66, active compounds read low 1.04 | locus YBR229C, strain ROT2, active compounds read low 0.997 | locus YBR231C, strain swc5, active compounds read low 1.02 | locus YBR279W, strain paf1, active compounds read low 1.02 | locus YCL011C, strain gbp2, active compounds read low 1.03 | locus YCL016C, strain dcc1, active compounds read low 1.04 | locus YCL029C, strain bik1, active compounds read low 1.02 | locus YCL061C, strain MRC1, active compounds read low 1.03 | locus YCL069W, strain vba3, active compounds read low 1.04 | locus YCR088W, strain abp1, active compounds read low 1.03 | locus YDL005C, strain med2, active compounds read low 1.02 | locus YDL035C, strain GPR1, active compounds read low 0.989 | locus YDL040C, strain nat1, active compounds read low 1.02 | locus YDL074C, strain BRE1, active compounds read low 0.978 | locus YDL101C, strain DUN1, active compounds read low 1 | locus YDL134C, strain PPH21, active compounds read low 1 | locus YDL185W, strain tfp1, active compounds read low 0.997 | locus YDL192W, strain arf1, active compounds read low 1.01 | locus YDR001C, strain nth1, active compounds read low 1.02 | locus YDR069C, strain doa4, active compounds read low 1.01 | locus YDR101C, strain arx1, active compounds read low 1.01 | locus YDR137W, strain rgp1, active compounds read low 1.04 | locus YDR150W, strain NUM1, active compounds read low 0.998 | locus YDR159W, strain sac3, active compounds read low 1.02 | locus YDR162C, strain NBP2, active compounds read low 0.997 | locus YDR195W, strain ref2 1.02 | locus YDR297W, strain sur2, active compounds read low 1.03 | locus YDR318W, strain mcm21, active compounds read low 1 | locus YDR334W, strain swr1, active compounds read low 1.03 | locus YDR335W, strain msn5, active compounds read low 1.03 | locus YDR388W, active compounds read low 0.998 | locus YDR392W, strain spt3, active compounds read low 1.02 | locus YDR502C, strain sam2, active compounds read low 0.995 | locus YEL003W, strain gim4, active compounds read low 1.02 | locus YEL037C, strain rad23, active compounds read low 1.02 | locus YEL061C, strain CIN8 (second series), active compounds read low 1.03 | locus YEL061C, strain CIN8, active compounds read low 1 | locus YER015W, strain faa2, active compounds read low 1.03 | locus YER016W, strain bim1, active compounds read low 1.04 | locus YER110C, active compounds read low 1 | locus YER111C, strain swi4, active compounds read low 1.02 | locus YER155C, strain BEM2 (second series), active compounds read low 1.01 | locus YER155C, strain BEM2, active compounds read low 0.982 | locus YER167W, strain BCK2, active compounds read low 0.992 | locus YFR010W, strain ubp6, active compounds read low 1.01 | locus YGL078C, strain dbp3, active compounds read low 1 | locus YGL086W, strain mad1, active compounds read low 0.998 | locus YGL167C, strain pmr1, active compounds read low 1.02 | locus YGL173C, strain kem1, active compounds read low 1.02 | locus YGL227W, strain vid30, active compounds read low 1.02 | locus YGL240W, strain doc1, active compounds read low 1 | locus YGL248W, strain PDE1, active compounds read low 0.998 | locus YGL253W, strain hxk2, active compounds read low 1.04 | locus YGR078C, strain PAC10, active compounds read low 0.988 | locus YGR135W, strain pre9, active compounds read low 0.988 | locus YGR229C, strain SMI1, active compounds read low 0.998 | locus YGR252W, strain gcn5, active compounds read low 0.945 | locus YHR013C, strain ard1, active compounds read low 1.05 | locus YHR027C, strain rpn1, active compounds read low 1.02 | locus YHR030C, strain SLT2, active compounds read low 1 and 1.02 | locus YHR079C, strain IRE1 (second series), active compounds read low 1 | locus YHR079C, strain IRE1, active compounds read low 1.02 | locus YHR094C, strain hxt1, active compounds read low 1 | locus YHR129C, strain ARP1, active compounds read low 0.998 | locus YHR142W, strain chs7, active compounds read low 1.05 | locus YHR200W, strain rpn10, active compounds read low 1.01 | locus YIL066C, strain RNR3, active compounds read low 0.994 | locus YIL073C, strain SPO22, active compounds read low 1.02 | locus YIL125W, strain kgd1, active compounds read low 1.01 | locus YIR030C, strain dcg1, active compounds read low 1.01 | locus YJL092W, strain hpr5, active compounds read low 1.03 | locus YJL095W, strain BCK1 (second series), active compounds read low 1.03 | locus YJL095W, strain BCK1, active compounds read low 0.959 and 1.01 | locus YJL115W, strain asf1, active compounds read low 1.01 | locus YJL129C, strain trk1, active compounds read low 1.06 | locus YJL134W, strain LCB3, active compounds read low 1 | locus YJL154C, strain vps35, active compounds read low 1.02 | locus YJL164C, strain tpk1, active compounds read low 1.02 | locus YJL166W, strain qcr8, active compounds read low 1.03 | locus YJL168C, strain set2, active compounds read low 1.01 | locus YJL187C, strain SWE1 (second series), active compounds read low 0.998 | locus YJL187C, strain SWE1, active compounds read low 1.01 | locus YJR043C, strain POL32, active compounds read low 0.997 | locus YJR066W, strain TOR1, active compounds read low 0.954
